# ELG1 DNA repair: ELG1-dependent DNA repair inhibition. HEK293T ELG1-luciferase reporter, luminescence, 16 h; DNA damage induced by 5-fluorouridine. Potency, µM (doses to about 46.1 µM), without a hit: at the top dose activity change, negative = inhibition, most hits filed as inhibitors. actives 2.3% (n = 330,000); also: % is scaled to controls: 0 for no effect and ±100 for the full control effect; nearly all actives have a fitted effect of over 55% in size
#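 Reporter activity after DNA damage by 5-fluorouridine is monitored. Compound-treated cells incubate 16 hr at 37 °C, then ONE-Glo is added for 30 min before luminescence reading.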
# FLuc modulator: inhibits or activates purified firefly luciferase, miR-21 counter-screen; P08659; purified FLuc, Km substrates, luminescence inhibition; Potency, µM (doses to about 57.5 µM), inactives show at the top dose activity change, negative = inhibition, hits mostly inhibitors; actives 6.9% (n = 360,000);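 also: plate controls were vehicle for no effect and reference inhibitor for full effect; nearly all actives have a fitted effect of over 55% in size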
# Target sequence (P08659 whole entry, looked up): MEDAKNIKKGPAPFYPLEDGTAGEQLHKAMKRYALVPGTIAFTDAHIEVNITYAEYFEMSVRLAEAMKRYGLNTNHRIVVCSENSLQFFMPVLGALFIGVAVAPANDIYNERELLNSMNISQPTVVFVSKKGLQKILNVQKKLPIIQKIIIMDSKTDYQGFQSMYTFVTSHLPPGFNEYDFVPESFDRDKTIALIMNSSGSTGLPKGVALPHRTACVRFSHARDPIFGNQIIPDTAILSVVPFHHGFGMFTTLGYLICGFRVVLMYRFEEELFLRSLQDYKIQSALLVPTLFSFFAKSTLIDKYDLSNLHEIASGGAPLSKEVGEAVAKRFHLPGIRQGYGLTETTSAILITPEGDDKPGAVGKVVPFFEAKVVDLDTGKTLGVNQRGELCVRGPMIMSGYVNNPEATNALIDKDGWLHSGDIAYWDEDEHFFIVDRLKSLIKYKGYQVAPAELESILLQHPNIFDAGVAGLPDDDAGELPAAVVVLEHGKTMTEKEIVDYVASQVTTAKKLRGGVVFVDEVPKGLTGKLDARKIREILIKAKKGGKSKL
#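 Purified P. pyralis luciferase, 10 nM final, with Km-level 10 uM D-luciferin and 10 uM ATP in 50 mM Tris acetate pH 7.5, 10 mM Mg acetate, 0.01% Tween-20, 0.05% BSA; 6-point qHTS titration about 60 µM downward; luminescence read.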
# Rab9 prom act: activators of Rab9 promoter; AID 485297; Potency, µM (top dose mostly 9.22 µM), for inactives: at the top dose activation, negative = inhibition, most hits filed as activators; actives 2.8% (n = 320,000); Huh7 Rab9 promoter-luciferase reporter, luminescence, 24 h; also: % of control where 0% means no effect; nearly all actives have a fitted effect of over 60% in size
#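 Huh7 reporter line, Rab9 promoter upstream of luciferase. Compound exposure 24 h at 37 °C in reduced-serum medium with 10% FBS. Read-out: luminescence.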
# NPC1 prom act: activators of NPC1 promoter | Huh7 NPC1 promoter luciferase reporter, 24 h | Potency, µM (titrated, usually from 9.22 µM), without a hit: top-dose activation, most hits filed as activators | actives 2.4% (n = 320,000); also: % of control where 0% means no effect; nearly all actives have a fitted effect of over 60% in size
#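 In 1536-well qHTS, Huh7 cells harboring an NPC1 promoter–luciferase construct received compound for 24 h; activation was quantified by luminescence following luciferase reagent addition.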
# ELG1 genotox: induces genotoxicity in HEK293T cells with luciferase-tagged ELG1; AID 504466; Potency, µM (doses to about 46 µM), for inactives: at the top dose activity change, positive = activation, usual class: activators; HEK293T ELG1-luciferase reporter, luminescence, 16 h; actives 1.3% (n = 330,000); also: % of control where 0% means no effect; nearly all actives have a fitted effect of over 60% in size
#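 After overnight (16 hr) compound treatment at 37 °C, ELG1-luciferase HEK293T cells were lysed with ONE-Glo; luminescence quantified 30 min later at room temperature.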
# SMN2 splice enh: increases expression of the SMN2 splice variant. HEK293 SMN2-luciferase splicing reporter, luminescence, 30-36 h. actives 2.8% (n = 210,000). Potency, µM (series often up to 46.1 µM), for the others: top-dose activity change, positive = activation, hits mostly activators; also: % of control where 0% means no effect; nearly all actives have a fitted effect of over 55% in size
#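 HEK293 cells carry an SMN2 […]–luciferase reporter in which exon 7 inclusion puts luciferase in frame. Cells were plated 10-12 h before compound addition, then incubated 30-36 h at 37C. ONE-Glo luminescence was read; sodium butyrate at 4.5 mM final served as control.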
# * hit, by the source's call; ? = inconclusive; nt = no result given. Shown are actives, neighbours in structure and some others; about 9.2% of the full set was active somewhere. Calls follow the shape of the dose curve; as a rule, active = well fitted curve in the direction sought with a large enough effect; inconclusive = small, poorly fitted or top-dose-only effect, or another doubt; inactive = no such curve, though single readings can be large; an effect the other way counts as inactive or inconclusive. Potency is read from the fitted curve at half-maximal effect.
SMILES,ELG1 DNA repair,FLuc modulator,Rab9 prom act,NPC1 prom act,ELG1 genotox,SMN2 splice enh
O=C(CSC(=S)N1CCCCC1)N1N=CCC1c1ccccc1 (configuration not stated),?,21µM*,22%,26%,?,-4%
CCOc1ccc(-c2nnc(-c3cccs3)o2)cc1,?,0.67µM*,0.63µM*,0.71µM*,?,2µM*
Cc1cc(C)cc(NC(=O)Nc2cccc(S(N)(=O)=O)c2)c1,-4%,15µM*,1%,2%,0%,nt
O=C(Nc1ccccc1)N1CCN(C(=O)c2nsc3ccccc23)CC1,nt,-6%,nt,nt,nt,nt
CCOc1ccc(NC(=O)N(Cc2cn(CC)c3ccccc23)C2CCCCCC2)cc1,nt,-14%,nt,nt,nt,?
COc1ccc(NC(=O)c2oc3c(c2C)-c2nn(Cc4ccccc4Cl)cc2CC3)cc1OC,nt,-3%,nt,nt,nt,nt
Cc1cccc2sc(NC(=O)C3CCCO3)nc12 (configuration not stated),?,?,?,?,?,20µM*
COC(CNS(=O)(=O)c1cc2c3c(c1)CCN3C(=O)CC2)OC,9%,1%,-8%,0%,3%,nt
COc1ccccc1N1CCN(C(=O)c2ccc(-c3ccc(Cl)cc3)o2)CC1,?,?,-40%,-42%,-2%,nt
COc1ccc([N+](=O)[O-])cc1/C=N/NC(=O)c1nonc1N,4%,-1%,2%,-6%,-2%,0%
Cn1c(=O)c(NC2CCCCC2)c2c3c(cccc31)C(=O)c1ccccc1-2,18µM*,-4%,-17%,-4%,-12%,nt
COC(=O)c1cccc(NC(=O)c2onc3c2CCCC3)c1,?,0.85µM*,0.32µM*,0.4µM*,0.82µM*,0.79µM*
COc1ccccc1N/C=C(\C#N)c1nc2ccccc2[nH]1,?,3.4µM*,-28%,-16%,9%,nt
C=CCNC(=O)NC(=O)CSc1nnc(C(F)(F)F)n1C,6%,1%,1%,-3%,0%,-6%
Cc1ccc(S(=O)(=O)C2(S(=O)(=O)c3ccc(C)cc3)CC2)cc1,23µM*,1%,11%,-7%,-9%,nt
O=C(CCc1nnc(-c2ccccc2)o1)NC1CCCCC1,?,17µM*,?,30%,?,nt
O=C(NN1C(=O)C2C3CCC(O3)C2C1=O)c1ccco1 (configuration not stated),4%,7%,0%,-25%,1%,18%
COc1ccc2cc(CCNC(=O)c3cccs3)c(=O)[nH]c2c1,?,11µM*,2µM*,2.8µM*,?,6.3µM*
COc1ccc(C(=O)Nc2cccc(C(=O)NCc3ccco3)c2)cc1,-4%,12µM*,17%,18%,2%,nt
CCCCn1c(SCC(=O)NCc2ccco2)nc2ccccc2c1=O,-4%,0%,1%,1%,-2%,-14%
CC(C)(C)[C@@H]1C=C(C(=O)Nc2ccccc2)O[C@H](OCc2ccc(CO)cc2)C1,7.3µM*,?,5%,5%,0%,nt
COc1cc(NC(=O)c2cccnc2Sc2ccc(Cl)cc2)cc(OC)c1OC,8.2µM*,3%,-6%,-1%,-4%,-34%
COc1ccc(C(=O)Nc2ccc(C3(C#N)CCCC3)cc2)cc1,-4%,4.8µM*,21%,14%,0%,-1%
COc1ccc2c(c1)c(CC(=O)Nc1c(C)cccc1C)c(C)n2C(=O)c1ccc(Cl)cc1,nt,0%,nt,nt,nt,3%
CC1(C)CC(/C=C/c2ccccc2)=Nc2ccccc2N1,?,4.3µM*,?,?,15%,nt
COc1ccc(C2CC(C(F)(F)F)n3nc(C(=O)Nc4ccc5c(c4)OCO5)cc3N2)cc1 (configuration not stated),23µM*,-17%,0%,0%,1%,-5%
COc1cccc(C(=O)Nc2nnc(Cc3ccc(OC)c(OC)c3)s2)c1,-4%,0%,-2%,-2%,-4%,nt

# From PubChem
